# Laboratory results published in PubChem BioAssay AID1347416 (National Center for Advancing Translational Sciences (NCATS), 2020).
# In all, about 4,100 compounds went through this assay and about 1,600 (39%) were called active. Another 25% or so got no clear call; they are omitted. Calls come from the whole dose curve; as a rule, active = well fitted inhibition curve with a large enough effect; inconclusive = small, poorly fitted or top-dose-only effect; inactive = no such curve, though single readings can be large or run the other way. Some of the results follow.
# Test: qHTS Validation assay for Inhibitors of Plasmodium falciparum Dd2 growth in vitro; note: nearly all actives have a fitted effect of over 70% in size
# Settings: P. falciparum Dd2 in RBCs, SYBR Green growth, 72 h; series mostly up to 28.7 µM
# Method in brief: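 P. falciparum Dd2-infected red blood cells (2.5% hematocrit, 0.3% parasitemia) grown 72 h at 37 °C under 5% O2 with compounds in a titration, 29 uM to 0.5 nM final. Growth read as SYBR Green-1 fluorescence after ~16 h lysis; artesunate 300 nM as positive control.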
# Potency is the fitted concentration of half-maximal effect.
row,Compound,Potency
1,Cc1cccc(CN2CCCC(O)(CNCc3ncccc3C)C2=O)c1 (configuration not stated),16.8 µM (active)
2,Cc1ccc2c(n1)N(C)[C@H](CO)CCN(Cc1ccc(C(F)(F)F)cc1)C2,15.3 µM (active)
3,CCN(CC)c1ccc(C(=O)N2CCCC(n3cc(-c4noc(C)n4)nn3)C2)cc1 (configuration not stated),inactive
4,O=C(NC1CCCc2c1[nH]c1ccccc21)c1ccccc1 (configuration not stated),inactive
5,Cn1c(=O)[nH]c2nnc(-c3ccc(Cl)c(Cl)c3)nc2c1=O,8.41 µM (active)
6,CC(=O)Nc1ccc(NS(=O)(=O)c2cc(Br)cc3c2N(C(=O)C2CC2)CC3)cc1,inactive
7,CCN1CCN(c2cc(C)c3cc(NC(=O)/C=C/c4cccc(OC)c4OC)ccc3n2)CC1,5.96 µM (active)
8,CCC(O)(CC)C(=O)NN(C(=O)Nc1csc2c1CCCC2)c1ccccc1,2.99 µM (active)
9,Cc1nn2c(c1-c1ccccc1-c1ccccc1)N(Cc1cccc(O)c1)CCC2,4.85 µM (active)
10,COc1cc(-c2ccnc3nc(Cc4ccc(F)cc4)nn23)cc(OC)c1OC,inactive
11,COc1ccc(C(=O)N2CCC3(CC2)OC(=O)N(Cc2ccc(O)cc2)C3(C)c2ccccc2)cn1 (configuration not stated),6.68 µM (active)
12,COc1ccc(-n2nc(C3CCCN(C(=O)Nc4ccccc4)C3)[nH]c2=O)cc1 (configuration not stated),inactive
13,Cc1c(N/N=C(\C#N)C(=O)c2ccccc2)c(=O)n(-c2ccccc2)n1C,6.68 µM (active)
14,Cc1ccc(NC(=O)C2CCN(S(=O)(=O)c3ccc4[nH]c(=O)ccc4c3)CC2)cc1C,inactive
15,CCc1ccc(S(=O)(=O)Nc2cc(-c3cn4ccccc4n3)ccc2C)cc1,inactive
16,Cc1noc(C)c1S(=O)(=O)NCC(=O)N1CCCCCCNC(=O)CC1c1ccccc1 (configuration not stated),inactive
17,CCCOc1ccc(Oc2nc(-c3ccncc3)nc3ccccc23)cc1,4.22 µM (active)
18,Cc1ccc(S(=O)(=O)Nc2cc(C)cn(Cc3ccc(F)cc3)c2=O)cc1,inactive
19,COC(C)c1ccc(-c2cc(C(=O)O)cc(S(=O)(=O)NC(C)C)c2)cc1 (configuration not stated),inactive
20,Cc1cc(N2CCC(N(C)C3CCCC3)CC2)nc2cc(O)ccc12,5.96 µM (active)
21,COc1ccc2[nH]c(C)c(CCN(Cc3cccs3)C(=S)Nc3ccc(F)cc3)c2c1,4.22 µM (active)
22,COc1ccc(CNC(=O)C2=C(C)C(=O)OC23CCC(C)CC3)cc1 (configuration not stated),inactive
23,COc1ccc(S(=O)(=O)N2CCN(C(=S)NC3CCCCC3)CC2)cc1,6.68 µM (active)
24,CC(C)C(=O)Nc1oc(-c2ccccc2)cc1C#N,6.68 µM (active)
25,O=C(NCc1ccc(N2CCCC2)cc1)C1CCCN(c2cnn(Cc3ccccc3)c(=O)c2)C1 (configuration not stated),10.6 µM (active)
26,CC1(c2ccccc2)N(Cc2ccccc2)C(=O)OC12CCN(Cc1cccc(O)c1)CC2 (configuration not stated),8.41 µM (active)

row,Compound,Potency
1,COc1ccc(-c2cc(-c3ccc(N4CCOCC4)nc3)cn3cncc23)cc1,7.69 µM (active)
2,O=C(c1ccsc1)N1CC(n2cc(-c3ccccc3)nn2)C1,inactive
3,COc1ccc2nc(N(Cc3cccnc3)C(=O)CCc3ccccc3)sc2c1,6.68 µM (active)
4,COc1ccc(-c2nc3ccccc3o2)cc1NC(=O)COc1c(C)cc(Cl)cc1Cl,inactive
5,CN1C(=O)CS(=O)(=O)C12CCN(C(=O)c1cc(F)ccc1Cl)CC2,inactive
6,Cc1cccc(C(=O)NC2CCN(c3cc(-c4ccc(Cl)cc4)[nH]n3)C2)c1 (configuration not stated),inactive
7,Cc1nc(N2CCN(C)CC2)c2c3c(sc2n1)CCCC3,inactive
8,Cc1ccc2c(CC(=O)Nc3ccccc3C(F)(F)F)coc2c1C,inactive
9,COc1ccc2cc1Nc1ccc(cc1)C[C@H](NCc1ccc(C)o1)C(=O)N(C)[C@H](C(=O)NCCC(C)C)C2,5.96 µM (active)
10,Cc1cc(N2CCN(C3CCCC3)CC2)n2c(nc3ccccc32)c1C#N,1.06 µM (active)
11,CC1C(=O)C(C)C(c2cc(Cl)ccc2O)NC1c1cc(Cl)ccc1O (configuration not stated),6.68 µM (active)
12,Cc1noc(C)c1-c1cc2cc(CN(C)C)oc2c(NCCc2ccccc2)n1,13.7 µM (active)
13,CCCC(c1nnnn1CCC(C)C)N1CCC(C(N)=O)CC1 (configuration not stated),inactive
14,CC1(c2ccccc2)O[C@@H]2C[C@H]3[C@@H]4CCC5=CC(=O)C=C[C@]5(C)[C@@]4(F)[C@@H](O)C[C@]3(C)[C@]2(C(=O)CO)O1 (some centres not stated),4.73 µM (active)
15,Cc1cc(C(=O)CN2C(=O)NC(C)(c3cccc(Br)c3)C2=O)c(C)n1Cc1ccco1 (configuration not stated),13.3 µM (active)
16,CCN(CC)CCN1C(=O)c2ccccc2NC1c1ccc(C)cc1 (configuration not stated),2.99 µM (active)
17,O=C1Cc2c(-c3ccc(Oc4ccccc4)cc3)n[nH]c2CN1Cc1ccccc1F,inactive
18,O=C(NC1=C(Nc2ccc(F)cc2)C(=O)c2ccccc2C1=O)c1ccc(Cl)cc1,0.842 µM (active)
19,COc1ccccc1CC(=O)N1CCC(n2cc(-c3nc(C)no3)nn2)CC1,inactive
20,O=C(NCc1ccccc1)c1ccccc1OC1CN(Cc2ccc(O)c(F)c2)C1,15 µM (active)
21,CCCc1nc2nc(C)c(NS(=O)(=O)c3ccc(F)cc3)c(=O)n2[nH]1,inactive
22,CC(C)c1nc2c(c(-c3ccc(O)cc3)n1)CN(Cc1cccc(F)c1)CC2,9.44 µM (active)
23,O=C(NC1CCCN(c2cc(-c3ccc(Cl)cc3)[nH]n2)C1)c1ccc(Br)o1 (configuration not stated),inactive
24,CCN1CCN(c2cc(C)c3cc(NC(=O)c4cc(OC)c(OC)c(OC)c4)ccc3n2)CC1,1.33 µM (active)
25,Cc1cn2nc(C(=O)N3CCC(C(=O)NCc4cccnc4)CC3)cc2c(=O)[nH]1,inactive
26,O=C(CSc1nccn1-c1cccc(Cl)c1)NO,inactive
